Screening results: PubChem, National Center for Advancing Translational Sciences (NCATS)
Sampled rows, rich in hits. Any-hit rate of the full collection: about 4.4%.
TRHR enhancer: allosteric enhancers of human TRH receptor; TRHR cells, fluo-8 calcium fluorescence, EC20 TRH enhancement; enhancement, % at 2 µM; 360,000 compounds, 0.66% hits; in the data active means enhancement above about 30%
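Enhancer read-out: after compound pinning and an initial kinetic agonist-mode read, an EC20 of TRH (10 nM final) was injected and fluo-8 calcium signal (Ex 480/Em 530) followed at 1 s/cycle for 100 cycles in TRHR-expressing cells.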
USP1 inh: inhibitors of human USP1/UAF1 deubiquitinase; AID 743255; recombinant USP1/UAF1, Ub-Rhodamine cleavage fluorescence; 390,000 compounds, 0.23% hits; Potency, µM (highest dose often 57.1 µM), most hits filed as inhibitors; O94782; active means well fitted inhibition curve with a large enough effect; inconclusive means small, poorly fitted or top-dose-only effect; inactive means no such curve, though single readings can be large or run the other way; further: nearly all actives have a fitted effect of over 60% in size
Target sequence (O94782 whole entry, looked up): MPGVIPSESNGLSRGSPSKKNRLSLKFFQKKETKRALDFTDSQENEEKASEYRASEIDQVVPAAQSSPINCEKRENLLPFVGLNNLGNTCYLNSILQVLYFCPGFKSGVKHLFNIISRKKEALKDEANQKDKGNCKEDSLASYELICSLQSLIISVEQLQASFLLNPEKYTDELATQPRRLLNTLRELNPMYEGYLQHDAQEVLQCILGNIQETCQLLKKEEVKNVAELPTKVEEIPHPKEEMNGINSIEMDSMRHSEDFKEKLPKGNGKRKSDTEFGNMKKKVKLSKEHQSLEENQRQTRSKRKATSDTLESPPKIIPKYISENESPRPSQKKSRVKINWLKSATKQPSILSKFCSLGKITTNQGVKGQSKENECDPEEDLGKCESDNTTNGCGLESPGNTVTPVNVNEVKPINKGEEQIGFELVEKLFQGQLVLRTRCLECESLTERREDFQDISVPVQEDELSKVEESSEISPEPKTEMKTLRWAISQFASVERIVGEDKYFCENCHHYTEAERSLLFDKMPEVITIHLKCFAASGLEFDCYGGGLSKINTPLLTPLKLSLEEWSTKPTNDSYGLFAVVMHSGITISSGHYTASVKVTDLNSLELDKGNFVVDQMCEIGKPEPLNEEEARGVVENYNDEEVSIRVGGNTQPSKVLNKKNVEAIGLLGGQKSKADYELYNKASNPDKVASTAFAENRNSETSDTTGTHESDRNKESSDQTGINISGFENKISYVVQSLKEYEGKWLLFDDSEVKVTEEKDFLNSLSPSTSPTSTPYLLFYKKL
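High-throughput fluorogenic screen: 1nM USP1/UAF1 complex, Ub-Rho substrate 150nM final, 50mM HEPES pH 7.8 with 0.5mM EDTA, 0.1 mg/ml BSA, 1mM TCEP and 0.01% Tween-20.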
D1 agonist: agonists of human D1 dopamine receptor; 360,000 compounds, 1% hits; P21728; HEK293 T-REx D1 cells, calcium flux, agonist mode; activation, % at 2 µM
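Inducible HEK293 T-REx D1 cells, force-coupled to calcium signalling, were plated at 4000 cells/well with tetracycline and held overnight at 30 C. After no-wash calcium dye loading, compound-evoked calcium rise over 180 s flagged agonists.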
D1 antagonist: blocks dopamine activation of the human D1 receptor | P21728 | HEK293 TREx D1 cells, calcium flux, dopamine EC80; hits give low values | activity change, negative = inhibition, % at 10 µM | 360,000 compounds, 3.2% hits; in the data active means activity change below about -30%
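HEK293 T-REx cells expressing inducible, force-coupled D1 receptor; no-wash Ca dye, 30–90 min RT. Cmpd → 180 s read at 1 Hz → EC80 DA → 180 s read.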
D1 potentiator: human D1 dopamine receptor positive modulation; P21728; HEK293 TREx D1 cells, calcium flux, dopamine EC20 potentiation; potentiation, % at 10 µM; 360,000 compounds, 0.036% hits; in the data active means potentiation above about 30%
TRHR ag: activates the human TRH receptor | P34981 | TRHR cells, calcium flux fluo-8, FDSS agonist mode | activation, % at 2 µM | 360,000 compounds, 0.18% hits | AID 493084
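Agonist-mode FDSS calcium read (Ex 480/Em 530, 1 s cycles) in 1536-well TRHR cells with fluo-8 dye, after 10-cycle baseline and 23 nL compound addition; TRH at EC20 (10 nM final) added afterwards for the enhancer phase.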
Of the large screens only hits and unclear results are named; the others gave an inactive call; ! = a repeat was not active. Unless noted, no stated cut-off is given here; in the data, active means activation above about 30%; inactive means the rest.

CCOC(=O)C1=C(CS(=O)(=O)c2ccc(C)cc2)NC(=O)NC1c1ccc(C(C)C)cc1 (configuration not stated)	none
Cn1cc(S(=O)(=O)c2ccccc2)c(=O)c2cc(F)c(N3CCOCC3)cc21	D1 antagonist -85!
CCCN1C(=O)C2(c3ccccc31)c1c(oc3ccc(F)cc3c1=O)C(=O)N2CCCOC(C)C (configuration not stated)	none
O=C1CCCc2ccccc2N1Cc1c(Cl)cccc1Cl	none
CCSc1nc2n(n1)C(c1ccc(CC)cc1)C(C(=O)Nc1ccccc1OC)=C(C)N2 (configuration not stated)	none
COC(=O)c1cc(=O)n(Cc2ccc(F)cc2)c(=Nc2ccccc2)s1	none
COC(=O)c1ccc(Nc2ncnc3c2cnn3-c2cccc(C)c2)cc1	D1 antagonist -38
Cc1ccc(NC(=O)Cn2c(=O)ccc3cc(S(=O)(=O)N4CCCC4)ccc32)cc1N(C)C	none
CCOC(=O)C1(Cc2ccccc2)CCN(Cc2csc(C(C)=O)c2)CC1	D1 antagonist -34.2
COc1ccc(CCNC(=O)CSc2n[nH]c(-c3ccccc3Cl)n2)cc1OC	USP1 inh inconclusive
COc1cc(OC)cc(-c2nnc(SCc3c(F)cccc3Cl)o2)c1	D1 antagonist -33.0
COc1cc(Cl)c(C)cc1Nc1nc2ccccc2nc1NS(=O)(=O)c1ccccc1	none
O=C1/C(=C\c2ccc(O)cc2)SC(=S)N1/N=C/c1ccc(O)cc1	D1 agonist 110.8, TRHR ag 52.1
O=C(O)C1CCN(c2nc(-c3ccccc3)c3cc(Br)ccc3n2)CC1	none
O=C(NC1CC(=O)N(c2cccc(F)c2)C1)c1ccc(S(=O)(=O)N2CCCCC2)cc1 (configuration not stated)	USP1 inh inconclusive (no result: D1 antagonist)
CN(c1ccc(OCC(=O)Nc2nc(-c3ccccc3)cs2)cc1)S(=O)(=O)c1ccc(F)cc1	none
Cc1cc(C(=O)CN2C(=O)NC(C)(c3ccc(F)c(F)c3)C2=O)c(C)n1C1CC1 (configuration not stated)	none (no result: TRHR enhancer, D1 agonist, D1 antagonist, D1 potentiator, TRHR ag)
O=[N+]([O-])c1ccccc1OCC(O)CN1CCN(CC(O)COc2ccccc2[N+](=O)[O-])CC1 (configuration not stated)	D1 antagonist -46
COC(=O)c1[nH]c2ccc(Cl)cc2c1NC(=O)CN1CCc2cc(OC)c(OC)cc2C1	none
Cc1cccc(C)c1OC(=O)CSc1nnc(CNC(=O)c2ccccc2)o1	none
Cc1ccc(NC(=O)CCSc2ccccc2)c(C)c1	D1 antagonist -30 (no result: USP1 inh)
CCOc1ccccc1N1CCN(C(=O)/C=C/c2cccc([N+](=O)[O-])c2)CC1	none
CCN(CC)c1ccc(NC(=O)c2sc3nc(-c4ccccc4)cn3c2C)cc1	none
Cn1ncc(Cl)c1C(=O)N/N=C/c1cccc(OC2CSC2)c1	D1 antagonist -44.6
O=C(NCCSCc1ccco1)Nc1ccc(Cl)cc1	D1 antagonist -30
COc1ccc(C(=O)N2CCC(c3nc(-c4ccc(S(=O)(=O)N5CCCC5)cc4)no3)CC2)cc1	USP1 inh inconclusive
Cc1ccccc1NC(=O)CSc1ccc(-c2ccco2)nn1	D1 antagonist -70.7
COc1cccc(-c2nc(CSCC(=O)NCCc3ccc(Cl)cc3)c(C)o2)c1	D1 agonist 48, D1 antagonist -36
COC(=O)c1nc2n(n1)C(c1cc(OC)ccc1OC)C(C(=O)Nc1ccc(C)cc1C)=C(C)N2 (configuration not stated)	none
Cc1ccc(C)c(N2CCN(CCCNC(=O)c3cnn(-c4ccc(F)cc4)c3C3CCN(C(=O)OC(C)(C)C)CC3)CC2)c1	D1 antagonist -32
Cc1ccc(C)c(N2CCN(S(=O)(=O)c3csc(C(N)=O)c3)CC2)c1	TRHR enhancer 32.2!
CC(=O)N1c2ccccc2C(=O)C1N1CCN(c2cc(Cl)ccc2C)CC1 (configuration not stated)	USP1 inh inconclusive
CC(C)N(Cc1ccccc1)C(=O)c1cc2ccc3cccnc3c2[nH]1	D1 antagonist -34
CCOC(=O)/C(=C/C1=CC(=C/N(C)C)/C(=O)O1)C(C)=O	USP1 inh 31.6µM
Cc1c(C(=O)c2ccc(F)cc2)c2ccccn2c1CCc1ccccn1	D1 antagonist -54
CNc1nc(-c2ccc([N+](=O)[O-])cc2)cs1	none
COc1cccc(-c2cn3c(n2)sc2cc(C(=O)NCCCc4ccccc4)ccc23)c1	USP1 inh inconclusive, D1 antagonist -34
NS(=O)(=O)c1ccc(CCNC(=O)c2ccc(Cl)nc2)cc1	none
CN(C)c1ccc(NC2=C(Cl)C(=O)c3ccccc3C2=O)cc1	USP1 inh inconclusive, D1 antagonist -65.7
COc1ccc(N2CCN(C(=O)c3ccc(Cl)c(S(=O)(=O)N4CCOCC4)c3)CC2)cc1	none (no result: TRHR enhancer, D1 agonist, D1 antagonist, D1 potentiator, TRHR ag)
O=C(CN1CCN(Cc2ccc(F)cc2Cl)S1(=O)=O)Nc1ccc(F)cc1	D1 agonist 48
COc1ccc(C(=O)Nc2ccc3c(c2)CCCN3S(=O)(=O)c2ccc(C)cc2)c(OC)c1	none
Cc1ccc(N(C)C(=O)CN2C(=O)CCc3cc(S(=O)(=O)N4CCOCC4)ccc32)cc1	none
COc1cccc(NS(=O)(=O)c2ccc3c(c2)CCCN3C(=O)C2CCC2)c1	D1 antagonist -52
COc1cc(O)c(C(CCN2CCN(c3ccccc3)CC2)c2cc(OC)c(OC)c(OC)c2)c(OC)c1 (configuration not stated)	D1 antagonist -87
COc1ccc(/C=C2\CCc3ccccc3C2=O)cc1Cn1cccn1	D1 antagonist -48.9
COc1ccc(Cl)cc1NC(=O)c1cc(S(=O)(=O)N(C)Cc2ccccc2)ccc1F	USP1 inh inconclusive
COc1ccc(CCNc2nc(SCc3ccccc3F)nc3ccccc23)cc1OC	none
O=C1NC(=O)/C(=C/c2ccc(OS(=O)(=O)c3ccc(F)cc3F)cc2)N1	D1 antagonist -31
Cn1cnnc1SCC(=O)Nc1cc(C(=O)O)cc(C(=O)O)c1	none
NC(=NCc1ccco1)NC(=O)c1ccccc1	none
COc1ccc(C(=O)NC(=S)N2CCN(c3ccc([N+](=O)[O-])cc3)CC2)cc1	D1 antagonist -31
COCCn1nnnc1C(c1cccc(C(F)(F)F)c1)N1CCOCC1 (configuration not stated)	D1 antagonist -42
COc1cccc(C2CC(c3ccccc3)n3ncnc3N2)c1 (configuration not stated)	none (no result: D1 potentiator)
COc1ccc(/C=C2\Oc3cc(OC(=O)N4CCOCC4)ccc3C2=O)c(OC)c1	D1 agonist 37
NCCc1cnc[nH]1	D1 agonist 53.4!
Cc1ccc2nc(-c3ccc(NC(=O)COC(=O)c4ccco4)cc3)sc2c1	none
